High-throughput results as filed in PubChem BioAssay.
Only some compounds are listed: those with a hit (about 5% of all), similar ones and a draw of the others.
PREPL inhibitor – PREPL enzyme inhibitors, primary screen, biochemical, fluorescence polarization. Prolyl endopeptidase-like (Homo sapiens), Q4J6C6. recombinant PREPL, fluorescence polarization activity-based probe. inhibition, % at 5.96 µM. 0.68% of 320,000 active. AID 2751, 2010; in the data active = inhibition above about 43%;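 note: 0% = enzyme with DMSO and 100% = wells lacking enzyme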
AI-2 QS mod – Vibrio harveyi AI-2 quorum sensing modulators, primary screen, JMH597 strain, luminescence/OD600 ratio | AID 2094, 2009 | 0.4% of 300,000 active | activity change, % at 7.5 µM | Vibrio harveyi JMH597 AI-2 luminescence/OD600 ratio, 9 h; stronger effect = lower value; strain lacks LuxN and CqsS sensors; 0 = neutral-control median; in the data active = activity change below about -75%, passing the limit was not always enough; inconclusive = no clear call, values can overlap the other calls;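 note: luminescence divided by OD600 gain over 9 h not by final OD600 alone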
CHT PAM – CHT positive allosteric modulators, primary screen, cell-based, membrane potential dye, choline EC20. 0.49% of 310,000 active. CHT-expressing cells; stronger effect = higher value; LV-AA mutant CHT in HEK293 cells. High affinity choline transporter 1 (Homo sapiens), Q9GZV3. AID 488977, 2010. B-score at 10 µM;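 active = initial fluorescence not abnormally high and integrated response B-score, plate-corrected, over 3 SD above library mean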
Target sequence (Q9GZV3 whole entry, looked up): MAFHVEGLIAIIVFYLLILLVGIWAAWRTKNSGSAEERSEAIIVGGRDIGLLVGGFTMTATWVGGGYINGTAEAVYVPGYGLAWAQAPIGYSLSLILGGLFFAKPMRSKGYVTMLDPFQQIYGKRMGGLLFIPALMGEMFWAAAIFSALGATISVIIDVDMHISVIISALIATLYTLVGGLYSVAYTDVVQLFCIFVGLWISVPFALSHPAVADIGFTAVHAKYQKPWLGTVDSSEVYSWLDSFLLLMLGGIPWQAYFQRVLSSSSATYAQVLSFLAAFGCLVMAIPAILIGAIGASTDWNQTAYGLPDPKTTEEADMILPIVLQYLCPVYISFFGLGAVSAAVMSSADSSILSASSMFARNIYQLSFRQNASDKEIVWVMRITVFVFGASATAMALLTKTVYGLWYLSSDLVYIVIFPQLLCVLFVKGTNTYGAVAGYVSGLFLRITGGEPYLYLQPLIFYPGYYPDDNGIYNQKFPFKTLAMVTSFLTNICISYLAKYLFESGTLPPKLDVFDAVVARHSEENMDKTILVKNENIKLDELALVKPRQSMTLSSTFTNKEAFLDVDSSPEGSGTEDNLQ
CHT block – inhibitors of human choline transporter CHT; B-score at 10 µM; CHT-expressing cells, membrane potential dye, choline response; stronger effect = lower value; AID 488975, 2010; 0.86% of 310,000 active;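 active = B-score over 3 SD under the library average, and starting fluorescence ratio not unusually high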;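 note: choline stimulus applied at its EC90 after an EC20 pre-addition; B-score computed on integrated fluorescence ratio after choline addition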
ALR inh – inhibitors of human ALR sulfhydryl oxidase, primary screen, biochemical, H2O2 detection, HRP-luminol luminescence, single point; FAD-linked sulfhydryl oxidase ALR (Homo sapiens), P55789; AID 485317, 2010; 3.8% of 290,000 active; inhibition, % (concentration not given with the values); purified ALR, DTT oxidation;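 active = mean replicate inhibition above about 79%, with every replicate also reaching it, limit read from the data; inconclusive = only one of the two criteria met; inactive = mean below limit and not every replicate reaching it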
* hit, by the source's call; i = inactive; ? = inconclusive; / = not tested or not shown.

SMILES | PREPL inhibitor | AI-2 QS mod | CHT PAM | CHT block | ALR inh
NC(=O)c1ccc(CSc2nc3ccccc3s2)cc1 | -15 | 4 | i | i | 92*
C/C(=N\Nc1ccc(Cl)cc1)c1ccccn1 | 9 | 12 | i | i | 100*
Cn1c(=O)c2[nH]c(Nc3ccccc3)nc2n(C)c1=O | 6 | 16 | i | i | 89*
C=CCOc1c(Br)cc(CNn2c(C)n[nH]c2=S)cc1OCC | 18 | 20 | i | i | 7
COc1cc(C2=NOC(C(=O)Nc3cc(C)on3)C2)cc(OC)c1OC (stereo not given) | 4 | 8 | i | i | 2
O=c1cc(C(F)(F)F)nc(SCc2cccc3ccccc23)[nH]1 | -5 | 9 | i | i | 19
Cc1ccc(S(=O)(=O)NCCc2nnc3ccc(SCC(=O)Nc4nc(C)cs4)nn23)cc1 | 1 | 32 | i | i | 98*
Cc1ccc([N+](=O)[O-])cc1NC(=O)CSc1nncc2ccccc12 | 1 | 32 | i | i | 0
CCCCOc1ccc(-c2ncc(N)cn2)cc1 | -5 | 14 | i | i | 17
Cc1ccc(/C=C/C(=O)OCC(=O)N(CC(C)C)c2c(N)n(Cc3ccccc3)c(=O)[nH]c2=O)o1 | -3 | / | i | i | -1
CCOc1ccc(-n2c(-c3ccc(Br)cc3)c[n+]3c2CCCCC3)cc1 | 12 | 29 | i | i | -23
Nc1cccc(C(=O)Nc2ccc3nc(-c4cccnc4)[nH]c3c2)c1 | 0 | 6 | i | i | 99*
Nc1ccc(S(=O)(=O)c2cccc(N)c2)cc1 | 13 | 32 | i | i | 0
CCOC(=O)CSc1cc(C)nc2ccc(OC)cc12 | -1 | 9 | i | i | 98*
COc1ccc(NCc2ccc([N+](=O)[O-])s2)cc1 | 3 | 8 | i | i | 99*
Cc1occc1C(=O)N/N=C/c1ccc(N(C)C)cc1 | 7 | 22 | i | i | 94*
COc1ccc(N2CCN(C(=O)CSc3nnc(NC(=O)C4CCC4)s3)CC2)cc1 | 27 | 3 | i | i | /
O=c1[nH]c(=O)n([C@H]2C[C@H](O)[C@@H](CO)O2)cc1F | -5 | -99* | i | i | -7
COC(=O)C1=C(O)/C(=C\c2ccc(OCC(=O)Nc3ccccc3OC)cc2)N=C1C | -7 | 24 | i | i | 4
Cc1ccc(C(C)C)cc1OCC(=O)NC1CCCCCCC1 | 12 | 27 | i | i | 0
Cn1nc(-c2ccc(Cl)cc2)c2cc(C(=O)NCCCN3CCOCC3)sc21 | -34 | 14 | i | i | 95*
Cc1ccc(NC(=O)C2CCN(C(=O)OC(C)(C)C)CC2)cc1S(=O)(=O)N1CCCCC1 | 2 | / | / | / | /
COc1cccc(N(CC(=O)NC2CCCCC2)C(=O)CCCC(=O)Nc2ccccn2)c1 | -3 | 3 | i | i | -12
COc1cc(C(=O)NNC(=S)NC(=O)/C=C/c2ccccc2)cc(OC)c1OC | 10 | 62 | i | i | 30
Cc1csc(NC(=O)CSC2=NS(=O)(=O)c3cc(F)ccc3N2)n1 | 10 | 23 | i | i | 3
SMILES | PREPL inhibitor | AI-2 QS mod | CHT PAM | CHT block | ALR inh
COCCCn1c(=O)c2sccc2n2c(CCCC(=O)NCc3cccc(OC)c3)nnc12 | 7 | 6 | i | i | -3
c1ccc(CCc2ccccc2-c2nc(-c3cccnc3)no2)cc1 | -21 | 24 | i | i | -4
O=S(=O)(NCC1NCCc2ccccc21)c1ccccc1 (stereo not given) | -1 | 8 | i | i | 4
CC1CCN(S(=O)(=O)c2ccc(C(C)C)cc2)CC1 | -2 | -88* | i | i | -4
COCC(=O)NC1CCN(S(=O)(=O)c2ccc(C(=O)O)cc2)CC1 | 4 | 15 | i | i | -4
CC1(C)OC(C)(C)/C(=C/Nc2ccc(O)cc2)C1=O | 14 | 14 | i | i | 99*
C=CCn1c(-c2ccccc2)c[nH]c1=S | 7 | 27 | i | i | 37
CSCCC(NC(=O)c1ccccc1Cl)C(=O)N1CCN(C(c2ccccc2)c2ccccc2)CC1 (stereo not given) | 7 | 13 | i | i | -6
COC(=O)c1ccc2c(c1)C(C)(C)C(/C=C/c1ccc(O)cc1)=[N+]2C | -281 | 8 | 6.5* | i | 93*
O=C(c1ccc(CS(=O)(=O)c2ccc(Br)cc2)o1)N1CCN(c2ccccn2)CC1 | 5 | 21 | i | i | 0
O=C(Nc1cccc(Cl)c1N1CCCC1)c1ccc(Br)o1 | -9 | 9 | i | i | 44
Oc1ccc(Br)cc1-c1ccnn1-c1ccccc1 | 20 | 38 | i | i | 97*
CCN(CCCNC(=O)CCCn1c(=O)[nH]c2ccccc2c1=O)c1cccc(C)c1 | 4 | 22 | i | i | -15
CN(C)c1ccc(/C=N/NC(=O)c2ccccc2Cl)cc1 | -7 | -5 | i | i | 98*
CN(C)c1ccc(NC(=O)Nc2ccc3snnc3c2)cc1 | 18 | 12 | i | i | 95*
N#CC1=C(SCc2ccccc2)NC(=O)CC1c1ccco1 (stereo not given) | -3 | 0 | i | i | 100*
CCN(CCNC(=O)C1CCC(=O)N1Cc1ccc(C)cc1)c1ccccc1 (stereo not given) | 5 | 19 | i | i | /
O=S(=O)(Nc1ccccn1)c1cccs1 | -1 | 7 | i | i | -3
COc1ccccc1OCCC(=O)OCC(=O)NCc1ccc(Cl)cc1 | -5 | 14 | i | i | 97*
COc1ccc2c(c1)Sc1ccccc1N2CCN(C)C | 33 | 14 | i | i | 98*
COc1ccc(-n2c(SCC(=O)Nc3ccc(C)cc3)nc(O)c(Cc3ccccc3)c2=O)cc1 | 5 | 14 | i | i | 98*
Oc1oc(-c2ccco2)nc1C=Nc1ccccc1 | 9 | 18 | i | i | 66
Nc1ccc2nc(-c3ccc(N)c(Cl)c3)[nH]c2c1 | 37 | 38 | i | i | 99*
O=C(NCCN1CCN(c2cccc(Cl)c2)CC1)C1CCCN(S(=O)(=O)c2cnc[nH]2)C1 (stereo not given) | 14 | / | i | i | 96*
CCc1ccc2cccc3c2c1N=CN3C | 15 | 11 | i | i | 100*
